The supplement of paper PMC11732987, “Enantioselective OTUD7B fragment discovery through chemoproteomics screening and high-throughput optimisation” (Communications Chemistry, 2025)

Columns and labels:
Experiment in all cases: log2 ratio of Biotin-Ahx-Ub-VS probe labelling (fragment/DMSO); higher = less target engagement (more negative = stronger competition), active = hit call of the paper (q ≤ 0.05, log2 ratio ≤ -1)
Conditions in all cases: compound concentration: 200 uM; treatment time: 3 h
USP19 = molecular target: T1, USP19 (UniProt O94966)
T1 sequence (whole entry): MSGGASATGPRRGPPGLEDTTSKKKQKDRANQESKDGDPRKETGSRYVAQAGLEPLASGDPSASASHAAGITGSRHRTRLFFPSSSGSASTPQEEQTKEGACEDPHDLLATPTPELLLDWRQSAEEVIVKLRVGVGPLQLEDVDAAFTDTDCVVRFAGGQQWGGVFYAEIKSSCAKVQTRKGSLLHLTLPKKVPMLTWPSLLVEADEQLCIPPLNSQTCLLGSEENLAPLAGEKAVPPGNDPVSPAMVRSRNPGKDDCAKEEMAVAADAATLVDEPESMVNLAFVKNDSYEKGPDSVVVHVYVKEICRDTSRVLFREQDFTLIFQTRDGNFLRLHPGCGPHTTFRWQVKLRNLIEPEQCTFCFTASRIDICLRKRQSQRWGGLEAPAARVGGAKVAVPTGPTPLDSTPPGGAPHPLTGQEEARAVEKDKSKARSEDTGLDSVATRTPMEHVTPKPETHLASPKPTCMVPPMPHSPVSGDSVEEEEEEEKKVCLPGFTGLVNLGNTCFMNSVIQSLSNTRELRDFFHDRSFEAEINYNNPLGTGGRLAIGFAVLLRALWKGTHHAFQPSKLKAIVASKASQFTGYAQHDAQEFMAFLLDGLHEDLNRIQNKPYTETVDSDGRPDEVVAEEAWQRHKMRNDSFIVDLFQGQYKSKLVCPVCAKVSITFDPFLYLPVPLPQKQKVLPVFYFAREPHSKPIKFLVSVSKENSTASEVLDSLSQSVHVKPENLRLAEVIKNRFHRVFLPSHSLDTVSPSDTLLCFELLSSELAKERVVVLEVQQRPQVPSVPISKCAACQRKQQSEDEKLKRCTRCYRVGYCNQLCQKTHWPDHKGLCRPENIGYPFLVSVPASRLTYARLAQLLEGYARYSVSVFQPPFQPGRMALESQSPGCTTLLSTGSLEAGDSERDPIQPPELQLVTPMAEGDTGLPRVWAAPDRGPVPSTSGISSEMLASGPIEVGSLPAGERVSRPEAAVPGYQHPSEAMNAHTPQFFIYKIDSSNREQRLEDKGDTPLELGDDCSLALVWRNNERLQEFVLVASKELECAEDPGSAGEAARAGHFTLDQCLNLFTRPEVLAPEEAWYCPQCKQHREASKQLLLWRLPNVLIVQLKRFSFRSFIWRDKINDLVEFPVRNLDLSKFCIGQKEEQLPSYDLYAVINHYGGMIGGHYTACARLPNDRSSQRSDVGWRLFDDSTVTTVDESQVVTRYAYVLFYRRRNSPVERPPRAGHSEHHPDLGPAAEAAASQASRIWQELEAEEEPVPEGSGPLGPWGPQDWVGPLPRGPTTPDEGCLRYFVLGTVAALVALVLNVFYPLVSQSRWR
In short: (§1)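 Average log2 ratios of fragment over vehicle were obtained by unpaired t-test from global-median-normalised Spectronaut label-free quantities. Proteins with ≥2 unique peptides were included. HEK293T lysate (495 µg per sample) was treated in triplicate with fragment at 200 µM or vehicle for 3 h, then with Biotin-Ahx-Ub-VS at 0.5 µM final for 1 h, and labelled DUBs were NeutrAvidin-enriched and run by diaPASEF LC-MS/MS.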

USP22 = molecular target: T2, USP22 (UniProt Q9UPT9)
T2 sequence (whole entry): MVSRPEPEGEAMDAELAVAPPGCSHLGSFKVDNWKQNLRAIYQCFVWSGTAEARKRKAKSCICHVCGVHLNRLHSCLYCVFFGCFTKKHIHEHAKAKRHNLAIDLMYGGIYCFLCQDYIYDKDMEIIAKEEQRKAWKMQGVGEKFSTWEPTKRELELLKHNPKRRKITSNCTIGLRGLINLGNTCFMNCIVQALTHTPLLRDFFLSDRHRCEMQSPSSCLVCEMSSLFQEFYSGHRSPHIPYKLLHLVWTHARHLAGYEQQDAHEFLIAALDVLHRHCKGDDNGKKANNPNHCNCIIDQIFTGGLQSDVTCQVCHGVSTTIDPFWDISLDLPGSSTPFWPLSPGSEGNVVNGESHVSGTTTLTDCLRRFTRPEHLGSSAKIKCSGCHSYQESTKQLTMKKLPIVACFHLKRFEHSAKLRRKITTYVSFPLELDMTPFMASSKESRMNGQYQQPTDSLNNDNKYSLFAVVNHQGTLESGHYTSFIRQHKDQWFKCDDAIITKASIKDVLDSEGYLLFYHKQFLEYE
In short: as §1

USP24 = USP24 (UniProt Q9UPU5)
In short: as §1

USP25 = molecular target: T3, USP25 (UniProt Q9UHP3)
T3 sequence (whole entry): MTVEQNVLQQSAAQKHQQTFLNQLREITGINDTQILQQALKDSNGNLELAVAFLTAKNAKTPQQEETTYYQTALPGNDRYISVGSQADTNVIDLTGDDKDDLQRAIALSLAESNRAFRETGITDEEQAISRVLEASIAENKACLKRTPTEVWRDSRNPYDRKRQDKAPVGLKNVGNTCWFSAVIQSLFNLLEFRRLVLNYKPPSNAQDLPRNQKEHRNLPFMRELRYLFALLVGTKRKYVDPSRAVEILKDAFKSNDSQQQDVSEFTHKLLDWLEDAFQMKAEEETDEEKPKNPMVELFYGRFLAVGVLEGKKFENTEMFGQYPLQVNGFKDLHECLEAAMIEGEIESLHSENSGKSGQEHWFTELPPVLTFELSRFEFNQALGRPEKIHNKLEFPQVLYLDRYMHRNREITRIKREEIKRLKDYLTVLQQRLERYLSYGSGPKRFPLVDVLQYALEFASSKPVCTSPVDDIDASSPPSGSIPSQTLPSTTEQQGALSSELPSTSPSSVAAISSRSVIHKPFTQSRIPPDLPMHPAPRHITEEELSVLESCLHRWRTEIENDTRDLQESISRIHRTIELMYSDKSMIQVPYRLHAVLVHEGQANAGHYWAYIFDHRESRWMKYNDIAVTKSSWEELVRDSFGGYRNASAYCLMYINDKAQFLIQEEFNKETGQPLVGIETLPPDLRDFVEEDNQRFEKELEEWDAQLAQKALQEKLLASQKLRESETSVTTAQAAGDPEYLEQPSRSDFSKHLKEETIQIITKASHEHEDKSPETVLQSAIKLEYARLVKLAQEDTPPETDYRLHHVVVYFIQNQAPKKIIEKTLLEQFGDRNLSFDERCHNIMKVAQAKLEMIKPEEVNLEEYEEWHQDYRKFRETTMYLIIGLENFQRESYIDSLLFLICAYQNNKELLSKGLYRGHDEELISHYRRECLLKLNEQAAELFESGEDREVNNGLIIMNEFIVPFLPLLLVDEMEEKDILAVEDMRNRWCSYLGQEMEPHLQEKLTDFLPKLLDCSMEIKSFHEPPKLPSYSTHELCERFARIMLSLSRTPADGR
In short: as §1

USP28 = molecular target: T4, USP28 (UniProt Q96RU2)
T4 sequence (whole entry): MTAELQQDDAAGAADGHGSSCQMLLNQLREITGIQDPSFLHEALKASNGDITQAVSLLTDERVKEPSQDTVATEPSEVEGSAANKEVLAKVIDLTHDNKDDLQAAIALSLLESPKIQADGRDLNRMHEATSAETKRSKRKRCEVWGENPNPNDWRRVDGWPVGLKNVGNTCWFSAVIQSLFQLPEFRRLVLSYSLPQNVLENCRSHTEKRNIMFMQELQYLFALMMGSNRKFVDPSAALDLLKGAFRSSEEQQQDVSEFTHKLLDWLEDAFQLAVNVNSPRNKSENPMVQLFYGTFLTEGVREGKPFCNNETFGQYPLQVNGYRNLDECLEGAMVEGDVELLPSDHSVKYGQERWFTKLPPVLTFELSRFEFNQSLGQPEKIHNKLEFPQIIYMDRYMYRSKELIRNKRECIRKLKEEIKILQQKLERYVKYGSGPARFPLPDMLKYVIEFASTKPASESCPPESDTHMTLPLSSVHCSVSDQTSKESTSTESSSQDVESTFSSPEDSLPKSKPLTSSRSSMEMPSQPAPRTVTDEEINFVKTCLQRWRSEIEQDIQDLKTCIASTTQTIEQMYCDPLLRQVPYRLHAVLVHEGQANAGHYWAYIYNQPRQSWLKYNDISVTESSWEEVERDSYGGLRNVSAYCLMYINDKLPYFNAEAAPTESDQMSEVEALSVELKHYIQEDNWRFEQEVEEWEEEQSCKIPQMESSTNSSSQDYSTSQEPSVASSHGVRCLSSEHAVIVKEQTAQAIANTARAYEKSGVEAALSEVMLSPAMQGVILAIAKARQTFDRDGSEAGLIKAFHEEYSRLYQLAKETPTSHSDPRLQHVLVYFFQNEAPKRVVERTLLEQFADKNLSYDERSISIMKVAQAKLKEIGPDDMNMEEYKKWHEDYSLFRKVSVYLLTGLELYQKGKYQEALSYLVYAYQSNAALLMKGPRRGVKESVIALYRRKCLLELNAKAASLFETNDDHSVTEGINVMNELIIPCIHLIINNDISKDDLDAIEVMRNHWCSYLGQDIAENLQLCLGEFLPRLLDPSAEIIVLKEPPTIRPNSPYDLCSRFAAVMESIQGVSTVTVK
In short: as §1

Measured: log2 ratio of Biotin-Ahx-Ub-VS probe labelling

Chain of USP24 (Q9UPU5 whole entry): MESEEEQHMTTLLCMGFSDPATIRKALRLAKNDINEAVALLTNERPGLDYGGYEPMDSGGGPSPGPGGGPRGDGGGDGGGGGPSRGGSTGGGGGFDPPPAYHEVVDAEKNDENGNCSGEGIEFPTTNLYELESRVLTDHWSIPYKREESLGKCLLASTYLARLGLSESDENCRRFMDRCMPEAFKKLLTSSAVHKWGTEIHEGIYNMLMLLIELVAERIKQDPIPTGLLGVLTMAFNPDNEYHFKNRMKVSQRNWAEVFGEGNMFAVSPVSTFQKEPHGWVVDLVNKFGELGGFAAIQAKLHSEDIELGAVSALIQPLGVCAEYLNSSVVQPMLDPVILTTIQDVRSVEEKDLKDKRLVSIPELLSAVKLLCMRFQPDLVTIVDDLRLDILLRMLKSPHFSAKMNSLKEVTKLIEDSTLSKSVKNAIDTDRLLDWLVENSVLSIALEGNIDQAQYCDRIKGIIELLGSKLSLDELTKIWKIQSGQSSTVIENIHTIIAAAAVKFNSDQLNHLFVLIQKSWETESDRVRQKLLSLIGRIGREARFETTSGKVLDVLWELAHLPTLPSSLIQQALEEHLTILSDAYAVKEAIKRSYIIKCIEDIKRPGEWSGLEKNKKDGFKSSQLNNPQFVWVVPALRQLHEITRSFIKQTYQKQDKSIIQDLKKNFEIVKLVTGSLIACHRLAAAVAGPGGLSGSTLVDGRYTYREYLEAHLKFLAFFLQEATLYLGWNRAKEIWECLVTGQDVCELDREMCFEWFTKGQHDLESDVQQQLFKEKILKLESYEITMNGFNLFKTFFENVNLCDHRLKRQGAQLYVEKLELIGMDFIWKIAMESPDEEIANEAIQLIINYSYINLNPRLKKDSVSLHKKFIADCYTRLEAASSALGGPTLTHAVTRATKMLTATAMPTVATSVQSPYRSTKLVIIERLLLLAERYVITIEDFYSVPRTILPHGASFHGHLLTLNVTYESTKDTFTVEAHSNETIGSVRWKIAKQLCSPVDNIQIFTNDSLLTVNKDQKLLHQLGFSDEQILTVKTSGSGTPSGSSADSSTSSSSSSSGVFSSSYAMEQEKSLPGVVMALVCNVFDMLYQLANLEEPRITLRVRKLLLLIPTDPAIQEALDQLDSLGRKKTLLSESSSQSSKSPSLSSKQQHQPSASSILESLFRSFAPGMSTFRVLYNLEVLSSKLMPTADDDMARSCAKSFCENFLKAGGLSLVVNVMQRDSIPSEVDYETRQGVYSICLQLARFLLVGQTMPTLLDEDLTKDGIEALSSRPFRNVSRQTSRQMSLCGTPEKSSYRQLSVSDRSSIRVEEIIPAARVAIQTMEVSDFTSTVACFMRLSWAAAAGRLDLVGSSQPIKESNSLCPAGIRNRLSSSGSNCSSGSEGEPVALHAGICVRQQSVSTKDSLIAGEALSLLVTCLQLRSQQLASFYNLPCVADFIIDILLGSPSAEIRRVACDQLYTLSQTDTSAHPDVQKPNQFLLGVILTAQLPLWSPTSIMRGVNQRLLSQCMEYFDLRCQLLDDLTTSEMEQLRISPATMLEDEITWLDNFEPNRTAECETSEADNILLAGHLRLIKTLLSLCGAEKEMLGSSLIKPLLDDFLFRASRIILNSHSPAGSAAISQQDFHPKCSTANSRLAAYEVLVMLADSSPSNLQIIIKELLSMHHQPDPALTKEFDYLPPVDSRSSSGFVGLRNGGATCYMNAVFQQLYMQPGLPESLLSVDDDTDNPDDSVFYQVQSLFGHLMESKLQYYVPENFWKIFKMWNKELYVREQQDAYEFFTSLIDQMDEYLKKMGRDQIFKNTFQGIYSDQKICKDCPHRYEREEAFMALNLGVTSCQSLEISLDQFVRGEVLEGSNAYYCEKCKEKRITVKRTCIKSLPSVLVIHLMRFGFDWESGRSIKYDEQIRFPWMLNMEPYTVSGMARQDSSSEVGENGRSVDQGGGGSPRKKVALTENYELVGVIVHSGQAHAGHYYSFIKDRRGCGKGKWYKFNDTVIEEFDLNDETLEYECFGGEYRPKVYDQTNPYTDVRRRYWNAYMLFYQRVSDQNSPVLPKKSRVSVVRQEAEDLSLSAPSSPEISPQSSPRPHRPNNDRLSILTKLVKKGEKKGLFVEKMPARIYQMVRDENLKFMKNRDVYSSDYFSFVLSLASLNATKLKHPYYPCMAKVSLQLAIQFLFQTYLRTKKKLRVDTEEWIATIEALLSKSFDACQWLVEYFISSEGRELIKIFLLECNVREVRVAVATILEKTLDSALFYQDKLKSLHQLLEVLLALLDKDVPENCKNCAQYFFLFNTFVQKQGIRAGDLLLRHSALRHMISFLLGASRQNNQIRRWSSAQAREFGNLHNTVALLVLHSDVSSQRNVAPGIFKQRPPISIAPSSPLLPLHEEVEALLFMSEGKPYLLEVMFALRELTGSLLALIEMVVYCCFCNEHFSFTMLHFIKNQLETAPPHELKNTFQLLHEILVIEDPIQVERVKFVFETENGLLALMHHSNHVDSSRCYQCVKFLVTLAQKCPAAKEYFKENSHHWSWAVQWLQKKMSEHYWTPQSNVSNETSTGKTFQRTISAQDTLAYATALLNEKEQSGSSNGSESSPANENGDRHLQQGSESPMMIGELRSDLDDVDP

Cc1cccn2cc(CCNC(=O)CCl)nc12.Cl
inactive: USP19 -0.279 | USP22 -0.0399 | USP24 -0.29 | USP25 -0.0777 | USP28 -0.334
